# Bioassay records deposited in PubChem BioAssay by National Center for Advancing Translational Sciences (NCATS).
# Rows were chosen to be rich in hits. Some 15% of all compounds tested hit in one or more screens of this group.
# VP16 counter = counter-screen for ROR gamma inhibitors: Gal4-VP16 reporter. Potency, µM (highest dose often 53.6 µM), without a hit: top-dose activity, negative = inhibition, usual class: inhibitors. 310,000 compounds, 3.5% hits. Drosophila S2 Gal4-VP16 UAS-luciferase, luminescence, 20 h;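 also: Gal4-VP16 expression switched on by copper sulfate through the metallothionein promoter; nearly all actives have a fitted effect of over 50% in size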
# 12-LOX inh = inhibitors of human 12S-lipoxygenase ALOX12; P18054; purified 12hLO, xylenol orange hydroperoxide absorbance; Potency, µM (top dose mostly 108 µM), without a hit: top-dose activity change, negative = inhibition, actives largely listed as inhibitors; 580,000 compounds, 1.1% hits; AID 1671190
# Target sequence (P18054 whole entry, looked up): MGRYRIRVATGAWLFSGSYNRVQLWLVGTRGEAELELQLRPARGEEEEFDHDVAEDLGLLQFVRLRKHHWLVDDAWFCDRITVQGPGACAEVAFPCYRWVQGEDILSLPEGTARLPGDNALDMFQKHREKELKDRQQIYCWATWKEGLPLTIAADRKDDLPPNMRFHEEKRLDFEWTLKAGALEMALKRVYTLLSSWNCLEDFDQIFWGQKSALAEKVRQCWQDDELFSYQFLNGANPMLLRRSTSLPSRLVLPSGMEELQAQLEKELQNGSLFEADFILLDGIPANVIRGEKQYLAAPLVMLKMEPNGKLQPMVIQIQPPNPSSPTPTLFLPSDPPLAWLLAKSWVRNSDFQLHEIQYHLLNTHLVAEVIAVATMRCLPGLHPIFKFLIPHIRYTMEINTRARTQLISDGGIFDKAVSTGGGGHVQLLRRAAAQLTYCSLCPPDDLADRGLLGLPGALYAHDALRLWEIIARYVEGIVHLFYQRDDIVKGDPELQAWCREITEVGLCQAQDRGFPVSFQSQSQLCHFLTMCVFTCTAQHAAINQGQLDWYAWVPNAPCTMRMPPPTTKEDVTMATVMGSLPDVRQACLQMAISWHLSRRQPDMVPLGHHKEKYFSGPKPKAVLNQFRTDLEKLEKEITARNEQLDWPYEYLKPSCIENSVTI
#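 Purified human 12hLO at 150 nM in 25 mM Hepes, 0.01% Triton X-100, pH 7.0, preincubated 15 min at room temperature with compound. Reaction started with 40 uM arachidonic acid, 30 min at room temperature. Hydroperoxide measured by Fe-xylenol orange, 573/405 nm absorbance ratio.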
# TDP1 cell CPT = DT40-hTDP1 cell growth loss with CPT. chicken DT40 Tdp1-/-;hTDP1 cells + 20 nM CPT, ATP luminescence, 48 h. 420,000 compounds, 12% hits. Potency, µM (series often up to 46.2 µM), inactives show top-dose activity change, negative = growth inhibition, hits mostly inhibitors; also: nearly all actives have a fitted effect of over 55% in size
#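 Chicken DT40 Tdp1-/- cells complemented with human TDP1, 400 cells/well, exposed to compounds plus 20 nM camptothecin for at least 48 h at 37 C; viability read as ATP content by CellTiter-Glo luminescence.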
# DT40 TDP1 no CPT = qHTS for Inhibitors of human tyrosyl-DNA phosphodiesterase 1 (TDP1): qHTS in cells in absence of CPT. DT40 Tdp1-/- hTDP1 cells, no CPT, ATP luminescence, 48 h. 420,000 compounds, 15% hits. Potency, µM (doses to about 46.2 µM), for the others: at the highest dose activity change, negative = growth inhibition, usual class: inhibitors. AID 686978, 2013; also: nearly all actives have a fitted effect of over 55% in size
#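 Growth of hTDP1-complemented DT40 Tdp1-knockout cells is measured by ATP luminescence after at least 48 hr compound exposure at 37 °C, with DMSO substituting for the 20 nM CPT used in the parallel screen.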
# RORgamma inh = ROR gamma (mouse) transcription inhibition; P51450; Drosophila S2 Gal4-RORgamma UAS-luciferase reporter, 20 h; AID 2551; 310,000 compounds, 5.4% hits; Potency, µM (doses to about 53.6 µM), for the others: at the highest dose activity change, negative = inhibition, actives largely listed as inhibitors; also: nearly all actives have a fitted effect of over 60% in size
#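 Luciferase reporter read in Schneider cells carrying Gal4-RORγ (mouse) and UAS-Photinus luciferase; cells given compound 1 h before 700 uM copper sulfate induction, then incubated 20 h at ambient temperature.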
# ELG1 DNA repair = blocks ELG1-dependent DNA repair in HEK293T cells; HEK293T ELG1-luciferase reporter, luminescence, 16 h; DNA damage induced by 5-fluorouridine; Potency, µM (doses to about 46.1 µM), for the others: at the highest dose activity change, negative = inhibition, actives largely listed as inhibitors; 330,000 compounds, 2.3% hits; AID 504467; also: nearly all actives have a fitted effect of over 55% in size
#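 Reporter activity after DNA damage by 5-fluorouridine is monitored. Compound-treated cells incubate 16 hr at 37 °C, then ONE-Glo is added for 30 min before luminescence reading.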
# An asterisk follows results filed as active; ? = inconclusive; · = no result shown; [ ] = remark or other dose. Calls follow the shape of the dose curve; as a rule, active = well fitted curve in the direction sought with a large enough effect; inconclusive = small, poorly fitted or top-dose-only effect, or another doubt; inactive = no such curve, though single readings can be large; an effect the other way counts as inactive or inconclusive. % is scaled to controls: 0 for no effect and ±100 for the full control effect; potency is read from the fitted curve at half-maximal effect.
SMILES,VP16 counter,12-LOX inh,TDP1 cell CPT,DT40 TDP1 no CPT,RORgamma inh,ELG1 DNA repair
O=C(c1ccc(Cl)cc1Cl)N1CCN(c2cc(-c3cccs3)[nH]n2)CC1,·,-4%,·,·,·,·
Cc1nc(N2N=C(c3ccc(Cl)cc3)CC2c2ccco2)sc1C(=O)N(C)C (stereo not drawn),-20%,?,21µM*,16µM*,14%,?
Cn1ccnc1CN(C1CC1)S(=O)(=O)c1cccc(Cl)c1F,·,-1%,·,·,·,·
Cn1nc(C(=O)N2CC(C)(C)C(C)(O)C2)cc1-c1cccs1 (stereo not drawn),·,18%,·,·,·,·
CSc1ncc(CN2CCc3c([nH]c4ccccc34)C2C(C)(C)C)cn1 (stereo not drawn),2%,-16%,?,23µM*,?,-17%
Cc1c(Cl)cccc1NC(CC(=O)c1ccccc1)C(=O)O (stereo not drawn),6.3µM*,?,15µM*,?,7.9µM*,?
CCc1noc(CN2CCC3(CC2)CC(=O)N(CCCc2ccccc2)C3)n1,·,27%,·,·,·,·
CC(=O)Nc1ccc2nc(NC(=O)CS(=O)(=O)c3ccc(C)cc3)sc2c1,·,?,-25%,?,·,·
Cc1cccc(C)c1NC(=O)COc1ccc2c(C)c(Cc3ccccc3)c(=O)oc2c1C,?,-21%,16µM*,?,2%,7%
O=C1CCC2S/C(=C/Nc3ccc(C(F)(F)F)cc3)C(=O)N12 (stereo not drawn),?,-9%,?,?,1.3µM*,?
Cc1cccc(OC(=O)c2ccccc2I)c1C,·,-38%,·,·,·,·
CN(Cc1ccccn1)C(=O)c1cc(COc2ccc(F)c(F)c2)on1,·,18%,18µM*,?,·,·
COc1ccc2[nH]cc(C3C(NC(=O)c4ccccc4)=C(C)Nc4ncnn43)c2c1 (stereo not drawn),·,14%,·,·,·,·
COc1ccc(-n2cc(-c3ccc(Cl)cc3)[nH]c2=S)cc1,4%,-28%,-10%,2%,-42%,?
COc1cc(/C=C2\SC(=N)N(c3ccc(F)cc3)C2=O)ccc1O,-8%[10 µM],?,26µM*,23µM*,?,?
Cc1ccc2cc(CN(Cc3ccc(F)cc3)Cc3nnnn3C3CCCC3)c(=O)[nH]c2c1,·,9%,29µM*,?,36%[0.365 µM],?
COc1ccc(CNC(=O)NCC2Cn3cccc3C(=O)N2Cc2ccccc2)cc1 (stereo not drawn),·,-3%,·,·,·,·
COc1cccc(C(=O)N(Cc2ccc(C)o2)C2CCS(=O)(=O)C2)c1 (stereo not drawn),·,-1%,-27%,-22%,·,·
CC(=O)c1ccc(NC(=O)CN(C)Cc2ccccc2N2CCCCC2)cc1,·,16%,·,·,·,·
Cc1cc(C(=O)NNC(=S)NCC(C)C)no1,-24%,-3%,-29%,?,7.9µM*,-1%
COC(=O)C1=CN(c2cccc(OCc3ccccc3)c2)C(N)=C(C#N)C1c1ccc(-c2ccccc2)cc1 (stereo not drawn),·,-4%,-10%,-23%,·,·
CC(C)(C)Cc1c(-c2ccco2)nc2ccc(Cl)cn12,·,?,26µM*,-85%,·,·
COc1ccc(/C=N\NC(=O)c2ccc([N+](=O)[O-])c(C)c2)cc1COc1ccccc1C(N)=O,2%,1%,-29%,-21%,3%,?
O=C(Nc1ccc(OC(F)F)c(Cl)c1)Nc1ccc2c(c1)OCO2,9%,1%,?,16µM*,7%,11%
CCCOc1ccc(S(=O)(=O)NCCCN2CCOCC2)c2ccccc12,-27%,-22%,?,?,10µM*,-13%
SMILES,VP16 counter,12-LOX inh,TDP1 cell CPT,DT40 TDP1 no CPT,RORgamma inh,ELG1 DNA repair
O=C(NCc1n[nH]c(=O)c2ccccc12)c1ccc(Cl)cc1Cl,·,-18%,·,·,·,·
Cc1csc(NC(=O)c2nc3c(o2)CCN(Cc2ccc4[nH]ccc4c2)CC3)n1,·,54%[176 µM],·,·,·,·
CCc1ccccc1Nc1nn2c(=O)c3ccc(C(=O)NCCC4=CCCCC4)cc3nc2s1,·,0%,16µM*,15µM*,·,·
Cc1ccn2cc(-c3ccc4c(c3)NC(=O)CO4)nc2c1,-29%,-11%,0%,-24%,-44%,?
Cc1ccc(C)c(S(=O)(=O)N2CCCN(C)c3ccccc32)c1,·,-6%,·,·,·,·
Cc1ccc(CNC(=O)Cc2csc(Nc3nc(=S)[nH]c4ccccc34)n2)cc1,7.1µM*,-6%,·,·,1.4µM*,-1%
CC(C)(C)c1ccc(OCc2ccc(C(=O)N/N=C3\CC4CC=CC34)cc2)cc1 (stereo not drawn),4.5µM*,13%,13µM*,15µM*,7.9µM*,?
Cc1ccc(CN(C(=O)c2cc(=O)c3cc(C)cc(C)c3o2)C2CCS(=O)(=O)C2)cc1 (stereo not drawn),5%,?,?,18µM*,35%,-9%
CN(C)S(=O)(=O)c1cccc(NC(=S)Nc2cc(Cl)cc(Cl)c2)c1,-2%,?,26µM*,23µM*,31%,?
CCOc1ccc(NC(=O)CCCN2C(=S)NC(C)(C)CC2C)cc1 (stereo not drawn),?,?,4%,-1%,?,5%
Cc1ccc(NC(=O)CCc2ncc(-c3c(F)cccc3F)o2)cc1C,·,-5%,·,·,·,·
Cc1cccc(OCC(=O)NCc2nnc3ccc(-c4ccc(F)cc4)nn23)c1,·,7%,·,·,·,·
Cc1ccc(-c2noc(-c3ccccc3C(=O)N3CCN(C)CC3)n2)cc1,-1%,-4%,-1%,?,-1%,?
O=C(O)c1ccc(NC(=O)c2ccc(Br)c(S(=O)(=O)N3CCCC3)c2)cc1,·,-27%,-5%,2%,·,·
CCS(=O)(=O)c1c([N+](=O)[O-])ncn1C,10µM*,-12%,5.2µM*,7.3µM*,?,27%
CCOC(=O)C1(C)CCCCCN1C(=O)c1ccc(OC)cc1 (stereo not drawn),·,-9%,16µM*,?,·,·
Cc1ccc(NC(=O)Cn2cc(C(=O)c3ccco3)c3ccccc32)cc1,·,-6%,?,15µM*,·,·
O=C(OCc1cccc([N+](=O)[O-])c1)c1cccnc1Cl,4%,-18%,-2%,-5%,3%,?
CCC(=O)N1CCc2c(C(=O)N3CCN(c4ccccc4Cl)CC3)cccc21,·,11%,·,·,·,·
Cc1ccc([C@H]2C[C@@H](O)[C@H](n3cc(-c4ccc(F)cc4)nn3)CN2C(=O)c2cccs2)cc1,·,-5%,?,15µM*,·,·
